Bioassay records (PubChem)
GALK inh – qHTS Assay for Inhibitors of Human Galactokinase (GALK); P51570; Purified GALK, Kinase-Glo residual ATP luminescence; Potency, µM (highest dose often 57.5 µM), inactives show at the highest dose activity change, negative = inhibition, usual class: inhibitors; hit rate 0.007% among 270,000; further: potency means the concentration at half of the fitted maximal effect
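Human GALK (5 nM) with 35 uM ATP and 100 uM galactose in 20 mM HEPES pH 8.0, 5 mM MgCl2, 60 mM NaCl, 1 mM DTT, 0.01% BSA. After 1 h at room temperature, leftover ATP was read by Kinase-Glo Plus luminescence.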
TrxR1 inh – qHTS Assay for Inhibitors of Mammalian Selenoprotein Thioredoxin Reductase 1 (TrxR1): qHTS; recombinant rTrxR1, NADPH fluorescence consumption, selenite substrate; hit rate 1% among 390,000; AID 588453, 2011; Thioredoxin reductase 1, cytoplasmic (Rattus norvegicus), O89049; Potency, µM (highest dose often 114 µM), without a hit: at the top dose activity change, negative = inhibition, hits mostly inhibitors; further: potency means the concentration at half of the fitted maximal effect; nearly all actives have a fitted effect of over 65% in size
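Rat TrxR1 (90 nM in the dispensed reagent) was pre-reduced with 400 uM NADPH for 5 min at room temperature, then incubated with compound for 15 min. After 400 uM selenite was added, NADPH fluorescence (Ex 340/Em 450 nm) was followed for 8 min.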
Integrin act MD – qHTS for Activators of Integrin-Mediated Alleviation for Muscular Dystrophy | hit rate 0.064% among 350,000 | Potency, µM (series often up to 38.3 µM), for the others: top-dose activation, usual class: activators | alpha7betagal myoblasts, beta-gal FDG fluorescence, 48 h;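 further: potency means the concentration at half of the fitted maximal effect; 100% = response of the positive control SU9516; nearly all actives have a fitted effect of over 60% in size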
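Alpha7betagal+/- myoblasts (passage 13) were plated 16-24 hr, then exposed to compounds (1:260 dilution of DMSO stock) for 48 hours at 37C. After MPER lysis, β-galactosidase reporter activity was read as FDG fluorescence (ex 480/em 540) after 30 minutes.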
PI4K2A block – qHTS for small molecular inhibitors of PI4K2A; Phosphatidylinositol 4-kinase type 2-alpha (Homo sapiens), Q9BTU6; purified PI4K2A, ADP-Glo luminescence, 1 h; active compounds read low; activity change, negative = inhibition, % at 76.9 µM; hit rate 0.13% among 420,000; in the data active means activity change below about -50%; inconclusive means mostly about -30% to -49%;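 further: -100% = wells without enzyme as full effect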
Target sequence (Q9BTU6 whole entry, looked up): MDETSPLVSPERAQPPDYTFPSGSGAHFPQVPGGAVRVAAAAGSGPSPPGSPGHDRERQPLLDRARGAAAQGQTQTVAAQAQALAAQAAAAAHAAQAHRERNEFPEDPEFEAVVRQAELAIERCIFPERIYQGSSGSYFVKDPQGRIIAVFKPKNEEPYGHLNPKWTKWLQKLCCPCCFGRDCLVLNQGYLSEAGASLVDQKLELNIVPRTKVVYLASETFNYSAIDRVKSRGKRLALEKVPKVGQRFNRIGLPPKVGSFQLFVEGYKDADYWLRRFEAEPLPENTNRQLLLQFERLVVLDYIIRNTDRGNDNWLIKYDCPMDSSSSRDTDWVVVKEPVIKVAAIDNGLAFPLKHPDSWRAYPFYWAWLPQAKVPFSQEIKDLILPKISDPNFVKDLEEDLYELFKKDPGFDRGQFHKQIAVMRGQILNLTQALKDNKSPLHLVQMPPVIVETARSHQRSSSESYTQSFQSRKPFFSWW
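PI4K2A activity was measured by ADP-Glo luminescence: enzyme (4 ug/mL stock) and phosphatidylinositol (1.2 mM stock) in Tris pH 7.5/MgCl2/EGTA/Triton X-100 buffer were reacted with ATP (300 microM stock) for one hour at ambient temperature.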
LDHA block – qHTS assay for inhibitors of human lactate dehydrogenase. L-lactate dehydrogenase A chain (Homo sapiens), P00338. purified LDHA, NADH/diaphorase-resazurin fluorescence; active compounds read low. activity change, % (values are at about 110 or 230 µM). hit rate 0.15% among 480,000. AID 1347041, 2019; in the data active means activity change below about -30%; inconclusive means mostly about -25% to -30%;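 further: plate controls were DMSO wells for no effect and wells without enzyme for full effect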
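Remaining NADH was detected by diaphorase (0.133 mg/mL) converting 37 µM resazurin to fluorescent resorufin, read at 0 and 20 minutes. The preceding 5-minute room-temperature reaction used 2 nM LDHA, 0.2 mM sodium pyruvate and 0.06 mM NADH at pH 7.4.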
TrxR1 substrate – qHTS Assay for Substrates of Mammalian Selenoprotein Thioredoxin Reductase 1 (TrxR1): qHTS; Thioredoxin reductase 1, cytoplasmic (Rattus norvegicus), O89049; purified TrxR1 substrate turnover, NADPH consumption readout; Potency, µM (highest dose often 114 µM), for inactives: top-dose activity change, negative = substrate turnover; hit rate 0.01% among 390,000; AID 588456, 2011; further: potency means the concentration at half of the fitted maximal effect; nearly all actives have a fitted effect of over 50% in size
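Rat TrxR1, dispensed at 90 nM, was prereduced with 400 uM NADPH (final) for 5 min at ~22 deg C, then incubated with compound 15 min before 400 uM selenite. A first-read NADPH fluorescence drop versus no-compound background flagged substrates.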
An asterisk follows results filed as active; ? = inconclusive; · = no result shown; [ ] = dose if it differs, or a comment. An excerpt weighted towards active compounds, which were near 1.1% of everything screened. Unless noted, the call rests on the fitted dose curve; in most records, active means well fitted curve in the direction sought with a large enough effect; inconclusive means small, poorly fitted or top-dose-only effect, or another doubt; inactive means no such curve, though single readings can be large; an effect the other way counts as inactive or inconclusive. Unless noted, on the % scale 0 is the no-effect control and ±100 the full control effect.

SMILES	GALK inh	TrxR1 inh	Integrin act MD	PI4K2A block	LDHA block	TrxR1 substrate
Cc1ccc(CS(=O)(=O)c2ncc(Cl)c(C(=O)Nc3nc4ccc(C)cc4s3)n2)cc1	·	?	·	1	5	1%
Clc1ccc(C2Cc3ccccc3N2)cc1 (stereo unspecified)	·	·	·	·	3	·
O=C(CC(C(=O)O)n1ccnc1)c1ccc(Cl)cc1 (stereo unspecified)	·	1.8µM*	·	·	4	1%
Cc1ccc(NCCC(=O)c2cccs2)cc1C	-1%	4.5µM*	13%	0	-5	13%[57.1 µM]
O=C1N/C(=C/c2ccc(N3CCOCC3)o2)C(=O)N1c1cccc(Cl)c1	-1%	3.2µM*	-29%	-7	1	-5%
CONC(=O)c1ccccc1Cc1ccccc1	·	·	·	·	5	·
Cc1cc2nc3c(nc2cc1C)C(O)=C3O	-2%	2.5µM*	?	-2	3	1%
CCOc1ccc2c(c1)cc(C(=O)NCCOc1ccc(Cl)cc1)n2C	·	·	·	·	11	·
O=C(Nc1nc(-c2ccco2)c(-c2ccco2)s1)C1CC(=O)N(c2ccc3c(c2)OCCO3)C1 (stereo unspecified)	0%	?	-34%	-56*	11	0%
Cc1ccc(Sc2ccc(N=CN(C)C)cc2)cc1C	·	·	·	·	8	·
Cc1ccc(N2C(=O)CSCC2=O)cc1	-1%	-6%	2%	4	-2	-4%
COc1ccc2cc(C3CC(c4ccco4)=NN3S(C)(=O)=O)c(Cl)nc2c1 (stereo unspecified)	-2%	50µM*	2%	-6	1	1%
COC(=O)c1ccccc1NC(=S)NC(=O)C1CCCCC1	0%	16µM*	3%	1	-9	-3%
COc1ccc(C(CNC(=O)c2ccc(Br)o2)N2CCCCCC2)cc1 (stereo unspecified)	·	·	·	·	6	·
CCOC(=O)C1=C(C)Nc2nc(SCc3cccc(C)c3)nn2C1c1cccs1 (stereo unspecified)	·	·	·	·	-5	·
CCOC(=O)Cc1csc(NC(=O)c2cccs2)n1	-1%	1%	26%	-84*	-5	-5%
Cc1c2c(=O)n(-c3ccc(F)cc3)[nH]c2cc(=O)n1Cc1ccccc1	·	·	·	·	-3	·
N#Cc1c(-c2ccc(F)cc2)cc(-c2ccccc2)nc1SCC(=O)NCC(=O)O	-1%	-5%	8%	-8	-80*	2%
COCCn1c(C)cc(O)c(C(c2ccc(OC)cc2)N2CCN(c3ccccc3)CC2)c1=O (stereo unspecified)	·	14µM*	·	2	3	6%[57.1 µM]
COc1ccc(CNC(=O)C2CCC(=O)N(CC3CCCCC3)C2)cc1 (stereo unspecified)	0%	3%	-32%	7	-2	4%
Cc1occc1C(=O)N/N=C/C=C/c1ccc(N(C)C)cc1	-3%	15%	-5%	-11	4	0%
Cc1cc2cc(CN(Cc3ccco3)S(=O)(=O)c3c(C)ccc4nsnc34)c(=O)[nH]c2cc1C	·	?	-9%	2	3	2%[57.1 µM]
Cc1cccnc1Sc1c([N+](=O)[O-])ncn1C	0%	?	2%	1	-4	6%[57.1 µM]
COc1ccc(CCNC(=O)c2nn(C)c3c2CS(=O)(=O)c2ccccc2-3)cc1OC	-1%	-7%	4.5µM*	-3	-10	17%
Cc1cc(=O)oc2cc(OCC(=O)N3CCc4sccc4C3C)ccc12 (stereo unspecified)	·	·	·	·	0	·
CCC(C)NC(=O)c1ccccc1-c1ccccc1C(=O)NC(C)CC (stereo unspecified)	-1%	12%[57.1 µM]	-9%	0	-2	6%[57.1 µM]
